Laboratory results as given in PubChem BioAssay.
Calls of active or inactive are those of the source.

Experiments:
[1] = test system: Plasmodium falciparum Sir2 (PF13_0152, Sir2A); test: pfSir2 binders on small-molecule microarrays, primary screen, biochemical, small-molecule microarray, 635 nm fluorescence (AID 1098); details: small-molecule microarray binding, fluorescence 635 nm; higher = more signal;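 note: score merges spot fluorescence intensity with its signal-to-noise ratio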
[2] = small-molecule microarray binders of probe aDKK1, primary screen, biochemical, biotinylated probe, 635/667 nm fluorescence (AID 1099); details: higher = more signal;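 note: score merges 667nm spot fluorescence with signal to noise across triplicate slides; reference of the scale not given here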
[3] = small-molecule microarray binders of probe aCHRDL2, primary screen, biochemical, biotinylated probe, 635/667 nm fluorescence (AID 1100); details: higher = more signal
[4] = splicing luciferase reporter signal modulators, primary screen, spliceosome inhibition project, cell-based, HEK293, splice +/- reporter (AID 1101); details: luminescence, 24 h, higher = more signal, called active from +8 up or from −8 down;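 note: HEK293 cells carrying a splicing-competent luciferase reporter gene; test concentration not given here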
[5] = target: Fibroblast growth factor 10 (Homo sapiens) (UniProt O15520); test: FGF10 binders on small-molecule microarrays, primary screen, biochemical, small-molecule microarray, 635 nm fluorescence (AID 1102); details: FGF10 binding, fluorescence 635 nm, higher = more signal
Fibroblast growth factor 10 (Homo sapiens), sequence (O15520 whole entry, looked up): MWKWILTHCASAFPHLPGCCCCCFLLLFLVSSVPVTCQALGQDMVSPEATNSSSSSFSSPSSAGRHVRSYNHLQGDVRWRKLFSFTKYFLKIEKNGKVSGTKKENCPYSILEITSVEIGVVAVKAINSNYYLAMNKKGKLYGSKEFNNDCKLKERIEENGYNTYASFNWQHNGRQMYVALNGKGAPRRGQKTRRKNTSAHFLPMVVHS

[6] = test system: glycogen synthase kinase-3 (GSK3A per assay name; protocol says GSK3B); test: GSK3 binders on small-molecule microarrays, primary screen, biochemical, small-molecule microarray, 635 nm fluorescence, GSK3A (AID 1103); details: small-molecule microarray binding, fluorescence 635 nm; higher = more signal; note: the record names both GSK3A and GSK3B
[7] = target: Epidermal growth factor receptor (Homo sapiens) (UniProt P00533); test: EGFR binders on small-molecule microarrays, primary screen, biochemical, small-molecule microarray, 635 nm fluorescence (AID 1104); details: EGFR binding, higher = more signal;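 note: score merges 667 nm emission intensity with spot signal to noise over triplicate slides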
Epidermal growth factor receptor (Homo sapiens), sequence (P00533 whole entry, looked up): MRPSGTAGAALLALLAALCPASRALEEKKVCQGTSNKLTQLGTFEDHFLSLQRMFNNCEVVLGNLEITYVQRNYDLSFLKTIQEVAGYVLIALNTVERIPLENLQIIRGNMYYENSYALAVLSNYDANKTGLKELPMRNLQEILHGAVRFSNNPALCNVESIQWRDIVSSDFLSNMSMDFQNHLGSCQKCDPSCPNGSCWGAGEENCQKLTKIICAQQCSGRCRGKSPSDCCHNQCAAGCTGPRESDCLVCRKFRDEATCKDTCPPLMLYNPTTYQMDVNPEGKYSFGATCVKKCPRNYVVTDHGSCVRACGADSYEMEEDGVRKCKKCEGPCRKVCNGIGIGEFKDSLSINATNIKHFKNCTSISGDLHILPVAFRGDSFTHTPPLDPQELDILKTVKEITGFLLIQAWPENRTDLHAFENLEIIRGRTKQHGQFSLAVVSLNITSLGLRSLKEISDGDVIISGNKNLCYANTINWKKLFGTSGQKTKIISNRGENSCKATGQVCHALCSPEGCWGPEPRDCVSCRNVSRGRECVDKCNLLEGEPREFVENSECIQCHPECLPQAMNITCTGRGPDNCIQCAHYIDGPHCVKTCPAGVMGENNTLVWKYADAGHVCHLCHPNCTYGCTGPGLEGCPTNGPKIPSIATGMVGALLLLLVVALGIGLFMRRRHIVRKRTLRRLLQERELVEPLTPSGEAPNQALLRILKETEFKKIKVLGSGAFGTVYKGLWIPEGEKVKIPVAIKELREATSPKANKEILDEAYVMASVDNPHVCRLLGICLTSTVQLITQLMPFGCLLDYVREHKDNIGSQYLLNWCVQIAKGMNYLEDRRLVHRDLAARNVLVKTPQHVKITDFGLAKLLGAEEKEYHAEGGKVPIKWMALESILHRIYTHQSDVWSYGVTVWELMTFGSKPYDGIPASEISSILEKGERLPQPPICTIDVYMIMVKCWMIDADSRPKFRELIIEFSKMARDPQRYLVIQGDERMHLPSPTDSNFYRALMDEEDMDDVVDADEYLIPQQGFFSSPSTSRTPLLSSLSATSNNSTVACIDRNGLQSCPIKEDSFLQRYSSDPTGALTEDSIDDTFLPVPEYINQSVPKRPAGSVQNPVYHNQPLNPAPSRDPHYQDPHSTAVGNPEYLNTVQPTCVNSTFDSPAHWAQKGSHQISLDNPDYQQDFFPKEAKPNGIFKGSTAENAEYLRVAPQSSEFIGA

[8] = target: Follistatin-related protein 3 (Homo sapiens) (UniProt O95633); test: FSTL3 binders on small-molecule microarrays, primary screen, biochemical, small-molecule microarray, 635 nm fluorescence (AID 1105); details: FSTL3 binding, higher = more signal;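 note: score merges emission near 667 nm and signal to noise per printed spot across three slides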
Follistatin-related protein 3 (Homo sapiens), sequence (O95633 whole entry, looked up): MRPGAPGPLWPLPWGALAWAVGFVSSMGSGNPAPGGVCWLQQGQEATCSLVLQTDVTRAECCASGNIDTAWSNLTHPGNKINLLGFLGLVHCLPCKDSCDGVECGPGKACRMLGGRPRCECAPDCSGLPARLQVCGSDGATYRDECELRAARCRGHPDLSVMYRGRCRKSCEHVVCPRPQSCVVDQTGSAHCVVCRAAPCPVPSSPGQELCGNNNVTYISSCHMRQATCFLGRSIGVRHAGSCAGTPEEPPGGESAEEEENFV

[9] = target: Dickkopf-related protein 1 (Homo sapiens) (UniProt O94907); test: DKK1 binders on small-molecule microarrays, primary screen, biochemical, small-molecule microarray, 635 nm fluorescence scan (AID 1106); details: DKK1 binding, higher = more signal;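 note: score merges emission near 667 nm with signal to noise over three replicate slides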
Dickkopf-related protein 1 (Homo sapiens), sequence (O94907 whole entry, looked up): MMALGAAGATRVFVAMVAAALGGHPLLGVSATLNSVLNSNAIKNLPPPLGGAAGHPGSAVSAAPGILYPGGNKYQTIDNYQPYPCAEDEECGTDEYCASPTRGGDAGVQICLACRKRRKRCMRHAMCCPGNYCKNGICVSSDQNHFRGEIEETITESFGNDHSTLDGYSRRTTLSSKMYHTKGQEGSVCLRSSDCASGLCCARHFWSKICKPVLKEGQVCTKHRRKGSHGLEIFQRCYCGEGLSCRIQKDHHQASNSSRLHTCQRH

[10] = test system: Inhibin beta A chain (activin A); test: INHBA (activin A) binders on microarrays, primary screen, biochemical, small-molecule microarray, 635 nm fluorescence scan (AID 1107); details: small-molecule microarray binding, higher = more signal;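 note: mouse activin A protein probed at 4.33 µg/mL on printed slides; score merges bound-protein fluorescence near 667 nm with spot signal-to-noise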

Structure (SMILES) | composite z-score [1] | composite z-score [2] | composite z-score [3] | z-score [4] | composite z-score [5] | composite z-score [6] | composite z-score [7] | composite z-score [8] | composite z-score [9] | composite z-score [10]
COC(=O)[C@H](Cc1ccccc1)N1CC(C)(OC)O[C@@H](Cc2ccccc2)[C@H]1/C=C/C1CC1 (stereo not given in full) | 0.292 | -0.158 | 0.0982 | -0.579 (inactive) | -0.105 | 0.178 | -0.359 | -0.151 | -0.268 | 0.609
COc1cccc(C)c1NC(=O)O[C@H]1[C@H](OC(=O)Nc2ccccc2)[C@@H](OC(=O)Nc2ccccc2)[C@@H](OC)O[C@@H]1CO | 1.5 | 0.266 | 0.553 | 0.449 (inactive) | 1.34 | 0.927 | 0.191 | 1.48 | 0.474 | 0.525
CCOC(=O)C=C1C[C@@H](c2cccc([N+](=O)[O-])c2)O[C@@H](c2cccc([N+](=O)[O-])c2)O1 | 0.765 | 1.15 | 0.895 | 0.435 (inactive) | 0.567 | 1.27 | 0.46 | 0.747 | 0.514 | 0.594
[N-]=[N+]=NCc1ccccc1[C@H]1OC(c2ccc(OCCCO)cc2)=N[C@@]1(CCS(=O)(=O)c1ccccc1)C(=O)O | 0.94 | 0.224 | 0.906 | 0.436 (inactive) | 0.283 | 0.0448 | -0.371 | -0.0142 | -0.697 | 0.839
COCCOC(=O)N1C(=O)[C@@]2(c3cc(C#CC4(O)CCCCCC4)ccc31)[C@H](C(N)=O)[C@H]1C(=O)O[C@H](c3ccccc3)[C@H](c3ccccc3)N1[C@@H]2c1ccc(OCCO)cc1 | 0.804 | 0.527 | 0.668 | -0.0691 (inactive) | 0.99 | 1.28 | 0.484 | 0.974 | 0.338 | 0.725
O=C1OCCC/C=C\[C@H]2OC34C=CCN(Cc5ccccc5)C(=O)[C@H]3N(CCO)C(=O)[C@@H]4C12 (stereo not given in full) | 1.76 | -0.214 | 0.222 | -1.25 (inactive) | 0.049 | 0.124 | -0.71 | -0.579 | -0.461 | 0.765
CCCN1C(=O)[C@@]2(c3ccc([N+](=O)[O-])cc3)CC(=O)N(C3CCCCC3)[C@@H]2c2ccc(CO)cc21 | 0.219 | 0.27 | -0.12 | -0.237 (inactive) | 0.453 | 0.478 | 0.121 | 0.41 | 1.2 | 0.898
CN(C)CCCCCCNC(=O)[C@@H]1C[C@@H]2C(=O)N[C@@H](CCCC[N+](C)(C)C)C(=O)N2[C@@H]1c1cccc(OCCO)c1 | 0.512 | 0.116 | 0.474 | -1.52 (inactive) | -1.11 | 0.218 | -0.962 | -0.714 | -0.377 | -0.246
COc1ccc(C(O)C2C=CC3C(=O)N(c4ccccc4)C(=O)C3N2Nc2ccccc2F)c2ccccc12 (stereo not given) | 0.85 | 1.59 | 1.4 | -0.038 (inactive) | 1.04 | 1.32 | 0.531 | 1.36 | -0.265 | 1.02
CCOC(=O)C1=C[C@@H](C(C)(C)C)N(S(=O)(=O)c2ccc(C)cc2)[C@H]1c1ccc(OC)cc1 | 0.463 | 0.305 | -0.0462 | -1.5 (inactive) | 0.998 | 1.29 | 0.902 | 1.27 | 0.33 | 0.318
COc1ccc([Si](C)(C)[C@@H]2[C@@H](CC(=O)N(CCO)Cc3ccccc3)O[C@]3(C(=O)N(Cc4cccc(I)c4)c4ccccc43)[C@H]2C)cc1 | 0.824 | -0.0248 | 0.337 | -0.847 (inactive) | 1.45 | 0.766 | 0.661 | 1.42 | 1.34 | 0.963
CCCCCCCCCCC(O)C1C=CC2C(=O)N(C)C(=O)C2N1Nc1ccccc1 (stereo not given) | -1.02 | -0.0132 | 0.937 | 0.953 (inactive) | -1.09 | -1.09 | -1.33 | -1.54 | -1.22 | 1.17
[N-]=[N+]=NCc1ccccc1[C@H]1OC(c2ccc(OCCCO)cc2)=N[C@@]1(Cc1ccccc1N=[N+]=[N-])C(=O)N1CCOCC1 | 1.02 | 0.596 | 0.828 | -0.1 (inactive) | 0.458 | 1.1 | -0.292 | 0.29 | -0.287 | 0.594
[N-]=[N+]=Nc1ccccc1C[C@]1(C(=O)N2CCCCC2)N=C(c2ccc(OCCCO)cc2)O[C@H]1c1ccccc1 | 1.46 | 1.01 | 1.11 | -0.117 (inactive) | 1.25 | 0.952 | 0.102 | 0.616 | 0.26 | 0.781
COc1ccc(C#Cc2ccc3c(c2)[C@]2(C(=O)N3)[C@H](c3ccccc3OCCO)N3[C@H](c4ccccc4)[C@H](c4ccccc4)OC(=O)[C@H]3[C@@H]2C(=O)NC[C@H](O)c2ccccc2)cc1 | 1.3 | 0.183 | -0.0392 | -2.01 (inactive) | 1.33 | 1.31 | 0.573 | 1.34 | 1.2 | -0.0784
O=C1NC(=O)C2C1C=CC(C(O)C(O)CO)N2Nc1ccccn1 (stereo not given) | 0.0854 | -0.191 | -0.104 | -0.396 (inactive) | 0.183 | 0.335 | 0.386 | 0.178 | 0.173 | 0.0473
CC(C)C[C@@H]1NC(=O)[C@@H]2C[C@H](C(=O)NCCCCCCNC(=O)CS)[C@H](c3ccc(O)cc3)N2C1=O | 1.57 | -0.0965 | 0.254 | -1.1 (inactive) | 1.45 | 1.26 | 0.672 | 1.47 | 1.27 | -0.0334

Structure (SMILES) | composite z-score [1] | composite z-score [2] | composite z-score [3] | z-score [4] | composite z-score [5] | composite z-score [6] | composite z-score [7] | composite z-score [8] | composite z-score [9] | composite z-score [10]
COC(=O)[C@@]1(Cc2ccc(F)cc2)[C@H]2c3cc(C(=O)N(C)C)n(CCF)c3C[C@H]2CN1C(=O)c1ccccc1 | -0.0822 | 0.9 | 0.987 | -1.66 (inactive) | 0.295 | 0.139 | -0.0604 | -0.0956 | -0.256 | 0.856
CCOC(=O)C1=CCC(c2ccncc2)N(S(=O)(=O)c2ccc(C)cc2)C1 (stereo not given) | 1.03 | 0.205 | 0.198 | -1.3 (inactive) | 1.34 | 1.29 | 0.432 | 1.05 | 0.332 | 0.856
CCCC=C(CCC)[C@@H](NC(=O)c1ccc(C(=O)OC)cc1)c1ccc(C(=O)OC)cc1 | -0.427 | 0.816 | 0.48 | -1.32 (inactive) | -0.363 | -0.197 | -0.195 | -0.0762 | -0.158 | 0.804
COC(=O)[C@@]1(Cc2ccccc2)[C@H]2c3cc(C(=O)N(C)C)n(CCF)c3C[C@H]2CN1C(=O)c1ccccc1 | 1.56 | 1.27 | 1.42 | -1.72 (inactive) | -0.0624 | 0.0979 | -0.469 | 0.0598 | -1.23 | -0.711
COc1ccc(CCNC(=O)[C@@]2(C)c3ccccc3C(=O)N(Cc3ccc(OC(F)(F)F)cc3)[C@H]2c2ccc(CO)cc2)cc1 | 0.738 | 0.781 | -0.325 | -0.383 (inactive) | 1.19 | 1.3 | 0.743 | 0.286 | 1 | -0.307
COCCOC(=O)N1C(=O)[C@@]2(c3cc(C#CCNC(N)=O)ccc31)[C@H](c1ccc(O)cc1)N1[C@H](c3ccccc3)[C@H](c3ccccc3)OC(=O)[C@H]1[C@@H]2C(=O)N1CCc2cc(OC)c(OC)cc2C1 | 0.391 | 0.206 | 0.493 | -1.41 (inactive) | 1.19 | -0.447 | 0.292 | 1.2 | 0.372 | 0.899
Cc1ccc(S[C@]2(C(=O)NCc3ccccc3)CC(=O)N(Cc3ccccc3Cl)[C@@H]2c2ccc(CO)cc2)cc1 | 1.07 | 0.169 | 0.603 | -0.419 (inactive) | -0.35 | 0.165 | -1.31 | -0.648 | -0.743 | 0.0073
C[N+](C)(C)CCCC[C@@H]1NC(=O)[C@H]2C[C@@H](C(=O)O)[C@@H](c3ccc(O)cc3)N2C1=O | 0.327 | -0.0349 | 0.149 | -0.303 (inactive) | 0.158 | 0.984 | -0.102 | 0.0506 | 0.971 | 0.832
COc1cc(Cc2cc3c(c(CCc4ccccc4)n2)[Si](C(C)C)(C(C)C)O[C@H]3c2ccccc2)cc(OC)c1OC | 1.05 | 0.0709 | 0.366 | -1.06 (inactive) | -0.507 | -1.04 | -0.4 | -0.617 | -0.308 | 0.87
COC(=O)C(CC#Cc1ccc2c(c1)[C@]1(C(=O)N2)[C@H](C(=O)NC[C@H](O)c2ccccc2)[C@H]2C(=O)O[C@H](c3ccccc3)[C@H](c3ccccc3)N2[C@@H]1c1ccc(O)cc1)C(=O)OC | 0.535 | -0.107 | 0.369 | 0.266 (inactive) | 0.243 | -0.857 | 0.221 | -0.0104 | -0.293 | -0.137
CC(C)(C)OC(=O)CC[C@]1(C(=O)N2CCOCC2)COC(c2ccc(OCCCO)cc2)=N1 | 1.45 | 0.37 | 0.668 | -0.713 (inactive) | 0.164 | -0.668 | 0.727 | -0.87 | -1.34 | 0.309
C=CC[C@]1(C(=O)NCCN2CCOCC2)N=C(c2ccc(OCCCO)cc2)O[C@H]1c1ccccc1 | 1.52 | -0.0845 | 0.942 | -0.4 (inactive) | 0.3 | 0.866 | -0.0911 | 0.281 | 0.418 | 0.772
C[N+](C)(C)CCCC[C@@H]1NC(=O)[C@H]2C[C@@H](C(=O)NCCCCCN)[C@@H](c3ccc(O)cc3)N2C1=O | 0.977 | 0.876 | 0.863 | 0.127 (inactive) | 1.53 | 1.34 | 0.243 | 0.58 | 0.89 | 0.617
COc1ccc([Si](C)(C)[C@H]2[C@H](CC(=O)N3CCC[C@H]3CO)O[C@@]3(C(=O)N(Cc4cccc(N5CCCCC5=O)c4)c4ccccc43)[C@@H]2C)cc1 | 1.01 | -0.297 | -0.441 | 1.06 (inactive) | 1.3 | 1.21 | 0.532 | 1.26 | 0.823 | 0.248
CCCC1(C(=O)OC)C=C2C(=C(C(C)C)C(=O)C2C)CN1 (stereo not given) | -0.129 | 0.759 | 0.813 | 1.44 (inactive) | -0.474 | -1.63 | -0.648 | -0.911 | -0.724 | 1.17
Cc1ccc(S(=O)(=O)N2[C@@H](c3ccccc3)C(C(=O)O)=C[C@H]2C(C)(C)C)cc1 | 1.19 | 1.08 | 1.01 | 0.233 (inactive) | 0.644 | 1.35 | 0.374 | 0.819 | 0.0781 | -0.124
